This passage reports growth results from PubChem BioAssay (NCI).

This is part of a sample that, as a whole, favours compounds with a hit. Of some 83,000 tested, about 20% had one in any assay.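 A percent growth of 40 corresponds to 60% growth inhibition; 0 means no net growth; -100 means all cells died. Active threshold: below 10.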 A number with no mark means an inactive call. Calls of active or inactive are those of the source.

Test systems include SR leukemia; RPMI-8226 leukemia; OVCAR-8 ovarian; OVCAR-4 ovarian; SK-OV-3 ovarian; IGROV1 ovarian; OVCAR-3 ovarian; HS 578T breast; OVCAR-5 ovarian; NCI/ADR-RES ovarian.
Common to all, as to assay: NCI-60 one-dose screen, 48 h (100 = growth as untreated, 0 = no growth, -100 = all killed)
Holding throughout (conditions): 10 µM unless noted

As for `CCCCCCCCCCCCN1C(C)=CS/C1=C\C=C\c1scc(C)[n+]1CCCCCCCCCCCC`, the growth with SR leukemia was -4.71% (active); with RPMI-8226 leukemia, -11.3% (active); in the test on OVCAR-8 ovarian, -8.26% (active); with OVCAR-4 ovarian, 34.2%; in the test with SK-OV-3 ovarian, 50.3%; in the test with IGROV1 ovarian, 42.8%. Also, the growth with OVCAR-3 ovarian is 31.9%; in the test on HS 578T breast, 76.6%.
Take `CC(=O)c1c(O)c(C)c(O)c2c1OC1=CC(=O)C(C(C)=O)C(=O)C12C` (centres undefined): the growth in the test on SR leukemia was 58%; in the test with RPMI-8226 leukemia it was 41.6%; with OVCAR-8 ovarian it was 92.7%; with OVCAR-5 ovarian it was 88.3%; in the test with SK-OV-3 ovarian, 98.8%; with IGROV1 ovarian it was 69.9%. Also, the growth in the test with NCI/ADR-RES ovarian is 63.4%.
As to `Oc1c(Cl)cc(Cl)cc1C(c1cc(Cl)cc(Cl)c1O)C(Cl)(Cl)Cl`, the growth in the test with SR leukemia is 9.73% (active); with RPMI-8226 leukemia, -9.94% (active); with OVCAR-8 ovarian it was -0.45% (active); in the test with OVCAR-4 ovarian, 20.4%; with SK-OV-3 ovarian, -16.7% (active); in the test with IGROV1 ovarian it was -15.7% (active). The growth was -7.63% (active) with OVCAR-3 ovarian, -11.5% (active) with HS 578T breast and -15.7% (active) in the test on NCI/ADR-RES ovarian.
For `CC1CC(C)(C)OB(OC(C)CC(C)(C)OB2OC(C)CC(C)(C)O2)O1` (centres undefined), the growth in the test with SR leukemia is 96.9%; in the test with RPMI-8226 leukemia, 100%; in the test with OVCAR-8 ovarian, 102%; in the test with OVCAR-5 ovarian, 103%; in the test on OVCAR-4 ovarian, 111%; in the test with IGROV1 ovarian it was 107%. Besides, the figures for the growth with OVCAR-3 ovarian, with HS 578T breast and in the test on NCI/ADR-RES ovarian were 76.6%, 121% and 101%, respectively.
Turning to `COc1ccc(C(OCC2OC(n3ccc(NC(=O)c4ccccc4)nc3=O)C(O)C2O)(c2ccccc2)c2ccccc2)cc1` (centres undefined), the growth is 12.4% with SR leukemia; 3.08% (active) with RPMI-8226 leukemia; 29% in the test on OVCAR-8 ovarian; 25.9% with OVCAR-4 ovarian; 75.1% with SK-OV-3 ovarian; 33.7% in the test with IGROV1 ovarian. In addition, the results for the growth in the test on OVCAR-3 ovarian, in the test with HS 578T breast and with NCI/ADR-RES ovarian were 45.6%, 61.7% and 38.1%, respectively.
`O=C(c1ccccc1)c1cc2ccccc2oc1=O`: the growth is 107% with SR leukemia; 84.3% in the test with RPMI-8226 leukemia; 96.9% in the test on OVCAR-8 ovarian; 95.2% with OVCAR-4 ovarian; 100% in the test on SK-OV-3 ovarian; 64.8% with IGROV1 ovarian. The figures for the growth with OVCAR-3 ovarian, in the test with HS 578T breast and with NCI/ADR-RES ovarian were 107%, 90.6% and 100%, respectively.
Take `CCN(CC)CCNc1ccc([N+](=O)[O-])c2sc3ccccc3c(=O)c12`: the growth with SR leukemia was 11.1%; with RPMI-8226 leukemia, 22.2%; in the test with OVCAR-8 ovarian, 19.1%; with OVCAR-4 ovarian it was 12%; in the test on SK-OV-3 ovarian, 32.6%; with IGROV1 ovarian, -10.9% (active). In addition, the growth in the test on OVCAR-3 ovarian was 36.7%; in the test with HS 578T breast it was 20.4%; with NCI/ADR-RES ovarian, 32.8%.
With `Cc1cc(C)c(C#N)c(Sc2nc(C)c([N+](=O)[O-])c(C)c2C#N)n1`, the growth was 22.7% in the test on SR leukemia; 48.7% in the test on RPMI-8226 leukemia; 77.2% with OVCAR-8 ovarian; 66.6% in the test with OVCAR-4 ovarian; 81.3% in the test with SK-OV-3 ovarian; 82.9% in the test on IGROV1 ovarian. Besides, the growth is 68.6% with OVCAR-3 ovarian, 118% in the test on HS 578T breast and 77.9% in the test on NCI/ADR-RES ovarian.
On to `CN=C(N)N/N=C(\C)c1ccc2c(c1)Cc1ccccc1-2`, for which the growth in the test on SR leukemia was -62.4% (active); in the test on RPMI-8226 leukemia, -20.7% (active); in the test on OVCAR-8 ovarian, -66.9% (active); in the test on OVCAR-5 ovarian, -69.1% (active); in the test with SK-OV-3 ovarian, -74.8% (active); in the test with IGROV1 ovarian, 20.5%. Besides, the growth with OVCAR-3 ovarian was -88.1% (active); in the test with HS 578T breast, -19.1% (active); in the test on NCI/ADR-RES ovarian, -29.7% (active).
As to `NC(=S)N/N=C\c1nccc2c(C(F)(F)F)cccc12`, the growth is -28.6% (active) in the test with SR leukemia; -13.9% (active) with RPMI-8226 leukemia; 11.1% in the test with OVCAR-8 ovarian; 36% with OVCAR-5 ovarian; 11.4% in the test on SK-OV-3 ovarian; 4.12% (active) in the test on IGROV1 ovarian. Moreover, the growth was 15.3% with OVCAR-3 ovarian, 54.3% in the test with HS 578T breast and 0.716% (active) with NCI/ADR-RES ovarian.
As for `O=C(CBr)c1ccc(OC(=O)c2ccccc2)cc1`, the growth is 88.6% with SR leukemia; 89.9% with RPMI-8226 leukemia; 104% in the test with OVCAR-8 ovarian; 99% in the test with OVCAR-4 ovarian; 100% with SK-OV-3 ovarian; 116% in the test on IGROV1 ovarian. The growth with OVCAR-3 ovarian was 105%; with HS 578T breast, 108%; with NCI/ADR-RES ovarian, 101%.
For the compound `NC1=C(Br)C(=O)c2ncccc2C1=O`, the growth with SR leukemia is -27.8% (active); with RPMI-8226 leukemia, 0.625% (active); with OVCAR-8 ovarian, 10.3%; in the test on OVCAR-4 ovarian, -89.5% (active); in the test on SK-OV-3 ovarian it was 34.9%; in the test on IGROV1 ovarian it was -5.9% (active). Also, the growth with OVCAR-3 ovarian was -11.9% (active); in the test with HS 578T breast, -13.1% (active); with NCI/ADR-RES ovarian it was 9.48% (active).
Turning to `N#CCc1cccc2ccccc12`, the growth is 100% with SR leukemia; 103% in the test with RPMI-8226 leukemia; 105% in the test with OVCAR-8 ovarian; 110% in the test on OVCAR-5 ovarian; 113% in the test with SK-OV-3 ovarian; 106% in the test on IGROV1 ovarian. Besides, the growth is 120% with OVCAR-3 ovarian, 122% in the test with HS 578T breast and 115% in the test with NCI/ADR-RES ovarian.
For `CCCCC(CCc1ccc([N+](=O)[O-])cc1)(C(C)=O)C(=O)OCC` (centres undefined), the growth in the test on SR leukemia was 63.5%; in the test on RPMI-8226 leukemia, 96.2%; in the test on OVCAR-8 ovarian it was 104%; with OVCAR-4 ovarian, 89.5%; with SK-OV-3 ovarian, 112%; in the test on IGROV1 ovarian, 101%. Further, the growth in the test on OVCAR-3 ovarian is 96.4%; in the test with HS 578T breast, 92%; in the test on NCI/ADR-RES ovarian it was 104%.
`Oc1cc(Cl)ccc1Cc1ccc(Cl)cc1O`: the growth in the test with SR leukemia is 59.1%; in the test with RPMI-8226 leukemia, 18.7%; in the test on OVCAR-8 ovarian it was 64.6%; in the test on OVCAR-4 ovarian it was 30.1%; in the test on SK-OV-3 ovarian, 90.8%; in the test with IGROV1 ovarian it was 82.5%. Further, in the test on OVCAR-3 ovarian, the growth was 40.2%.
As to `CCOc1ccc(Nc2nc3c(s2)C(=O)c2ccccc2C3=O)cc1`, the growth in the test on SR leukemia was 46.6%; with RPMI-8226 leukemia it was 51%; with OVCAR-8 ovarian, 68.4%; in the test with OVCAR-4 ovarian it was 65.5%; with SK-OV-3 ovarian, 103%; with IGROV1 ovarian, 82.2%. Besides, the growth was 53.9% in the test with OVCAR-3 ovarian, 96.8% in the test with HS 578T breast and 75.2% in the test with NCI/ADR-RES ovarian.
